Measured values as given in PubChem BioAssay (Tox21).
Several values for one entry are separate records, joined by “and”; a condition that tells them apart may be missing. Equal values may be shown once. Inconclusive results are not listed. Values without a mark were called inactive. Activity calls are given as the source filed them. Calls follow the shape of the full dose curve.

biological target: Thyrotropin receptor (Homo sapiens) (UniProt P16473); assay: qHTS assay to identify small molecule agonists of the thyroid stimulating hormone receptor (TSHR) signaling pathway (AID 1224843); conditions: TSHR-HEK293 cells, cAMP HTRF, agonist mode, 30 min; series mostly up to 92.4 µM; activation: at the top concentration; also: nearly all actives have a fitted effect of over 45% in size
Description: National Center for Advancing Translational Sciences [NCATS]
NIH Chemical Genomics Center [NCGC]
U.S. Environmental Protection Agency [EPA]
National Institutes of Environmental Health Sciences [NIEHS]
National Toxicology Program [NTP]
U.S. Food and Drug Administration [FDA]
TSHR is the receptor for thyrotropin (thyroid stimulating hormone or TSH), a member of the glycoprotein hormone family. TSH is released by the anterior pituitary gland and is the main regulator of thyroid gland growth and development. Upon binding circulating thyrotropin, a G-protein signal cascade activates adenylyl cyclase and […] cAMP concentration is increased. cAMP is a key second messenger involved extensively in cellular signal transduction pathways associated with the majority of G-protein coupled receptors (GPCRs). The activation of these GPCRs by neurotransmitters, lipids, nucleotides, peptides and hormones results in the activation or the inhibition of plasma membrane-bound adenylate cyclase through heterotrimeric G-proteins. A cell-based TSHR assay was used to screen the Tox21 10K library for compounds that can modulate TSHR in agonist mode.
Tox21 Assay Protocol Summary:
TSHR-Hek293 cells were dispensed at 800 cells/4uL/well in 1536-well white plates using a Multidrop dispenser. […] The plates were incubated at room temperature for 30 min. 2.5 ul/well of cAMP-d2 and 2.5ul/well of anti-cAMP-cryptate was added respectively into the assay plates using a Flying Reagent Dispenser. After 1 hr incubation at room temperature, the fluorescence intensity in the plates was measured using an Envision plate reader. Each test compound was measured at 15 concentrations and in triplicates.
% is scaled to controls: 0 for no effect and ±100 for the full control effect; potency is read from the fitted curve at half-maximal effect.

Chain of Thyrotropin receptor (Homo sapiens) (P16473 whole entry, looked up): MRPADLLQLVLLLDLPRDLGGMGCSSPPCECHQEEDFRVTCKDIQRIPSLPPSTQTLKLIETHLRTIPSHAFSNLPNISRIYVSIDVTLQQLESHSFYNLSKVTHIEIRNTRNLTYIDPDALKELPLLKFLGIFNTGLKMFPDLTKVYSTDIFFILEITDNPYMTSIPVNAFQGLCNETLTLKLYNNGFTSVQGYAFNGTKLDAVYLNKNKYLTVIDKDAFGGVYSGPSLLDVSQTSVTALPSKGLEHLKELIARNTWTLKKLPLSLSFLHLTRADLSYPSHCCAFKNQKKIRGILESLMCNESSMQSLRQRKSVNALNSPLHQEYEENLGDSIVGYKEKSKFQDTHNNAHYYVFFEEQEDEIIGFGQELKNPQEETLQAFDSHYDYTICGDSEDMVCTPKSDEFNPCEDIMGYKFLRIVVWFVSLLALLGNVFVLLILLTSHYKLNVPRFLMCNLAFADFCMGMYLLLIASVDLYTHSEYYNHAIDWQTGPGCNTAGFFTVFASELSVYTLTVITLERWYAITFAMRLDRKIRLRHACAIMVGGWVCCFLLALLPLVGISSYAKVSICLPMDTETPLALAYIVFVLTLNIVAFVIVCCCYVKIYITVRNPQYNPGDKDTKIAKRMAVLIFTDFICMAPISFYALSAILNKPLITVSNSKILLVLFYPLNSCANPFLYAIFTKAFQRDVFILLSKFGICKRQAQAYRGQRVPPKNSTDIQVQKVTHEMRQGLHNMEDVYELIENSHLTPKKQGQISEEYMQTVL

Point of comparison: `C(COCC1CO1)OCC1CO1` (stereo not given), “activation” value -28.5%. Against it:
- CC(=O)CN(CC(C)=O)N=O — higher, 0.252%
- CON(C)C(=O)Nc1ccc(Br)c(Cl)c1 — higher, 16.7%
- CC1N=C(N)OC1c1ccccc1 (stereo not given) — higher, 6.95%
- CCC(=O)c1ccc(Cl)cc1 — higher, 9.21%
- O=C(Cl)C(Cl)Cl — higher, 16.1%
- NNCc1ccccc1 — higher, -6.26%
- CCC(C)(C#N)N=NC(C)(C#N)CC (stereo not given) — higher, -6.6%
- CCSC(=O)Cl — higher, 4.31%
- Clc1nc(Cl)nc(Nc2ccccc2Cl)n1 — higher, 6.04%
- C/C=C/CC#N — higher, 9.02%
- COP(=O)(O)OC — higher, -0.344%
- CCOC(=O)Nc1cccc(OC(=O)Nc2ccccc2)c1 — higher, -0.951%
- COC(=O)c1ccc(CBr)cc1 — higher, 4.13%
- CCCC[N+](=O)[O-] — higher, -4.39%
- O=C(CCl)NCO — higher, -11.6%
- CC(Cl)(Cl)Cl — higher, 1.51%
- O=C1CC(=O)NC(=O)N1 — higher, -11.6%
- O=C(Cl)OCc1ccccc1 — higher, 0.438%
- COP(=O)(OC)O/C(C)=C/C(=O)N(C)C — higher, -1.25%

Point of comparison: `C=CCC1(C(C)CC)C(=O)NC(=O)NC1=O` (stereo not given), “activation” value 11.1% [at 42.5 µM]. Against it:
- NC(=O)CS(=O)C(c1ccccc1)c1ccccc1 (stereo not given) — lower, -1.56% [at 42.5 µM]
- CN1C(=O)COc2c(C(=O)NC3CN4CCC3CC4)cc(Cl)cc21 (stereo not given) — lower, 8.5% [at 42.5 µM]
- NC(=O)OCCCc1ccccc1 — lower, -0.0949% [at 42.5 µM]
- COc1cccc([C@@]2(O)CCCC[C@@H]2CN(C)C)c1 — lower, -0.465% [at 42.5 µM]
- Cc1ccc(Cl)c(O)c1 — lower, -2.92% [at 42.5 µM]
- CN(C)C(=O)Oc1cc(OC(=O)N(C)C)cc(C(O)CNC(C)(C)C)c1 (stereo not given) — lower, -0.157% [at 42.5 µM]
- [O-][Br+2]([O-])O — lower, -1.75% [at 42.5 µM]
- CC1NCCOC1c1ccccc1 (stereo not given) — lower, -3.05% [at 42.5 µM]
- COC[C@@H](NC(C)=O)C(=O)NCc1ccccc1 — lower, -0.406% [at 42.5 µM]
- CC(C)(N)Cc1ccc(Cl)cc1 — lower, -0.216% [at 42.5 µM]
- C[C@]12C=CC(=O)C=C1CC[C@@H]1[C@@H]2CC[C@@]2(C)[C@H]1CC[C@]2(C)O — lower, 1.01% [at 42.5 µM]
- O=c1[nH]oc2c1CCNC2 — lower, 3.42% [at 42.5 µM]
- CC(C)NCC(O)c1ccc([N+](=O)[O-])cc1 (stereo not given) — lower, 1.92% [at 42.5 µM]
- CCCN1CCC[C@@H]2Cc3[nH]ncc3C[C@H]21 — lower, 0.0417% [at 42.5 µM]
- CCC1(c2ccccc2)C(=O)N(COC)C(=O)N(COC)C1=O — higher, 19.9% [at 42.5 µM]
- CCC(CC)(CNC(=O)CCCO)c1cccc(OC)c1 — lower, 8.02% [at 42.5 µM]

For `ClC1=C(Cl)C2(Cl)C(CBr)CC1(Cl)C2(Cl)Cl` (stereo not given), the Potency was 4.33 µM (active) and 10.6 µM (active).
For `C/C(=N\NC(=O)Nc1cc(F)cc(F)c1)c1ncccc1C(=O)O`, the Potency was “inactive”.

In the case of `Cc1ccc2c(c1)C1CN(C)CCC1N2` (stereo not given), the activation is reported as 15.7% [at 19 µM].
